# Results filed as inconclusive are left out. A call without a number means that no potency is given here. Active and inactive are the calls of the source. Unless noted, calls come from the whole dose curve; as a rule, active = well fitted curve in the direction sought with a large enough effect; inconclusive = small, poorly fitted or top-dose-only effect, or another doubt; inactive = no such curve, though single readings can be large; an effect the other way counts as inactive or inconclusive.
# Legend:
# [1] = biological target: ATP-dependent 6-phosphofructokinase (Trypanosoma brucei brucei) (UniProt O15648); assay: qHTS Assay to Find Inhibitors of T. brucei phosphofructokinase: hit validation (AID 492961); settings: T. brucei PFK, ADP-Glo luminescence; series mostly up to 51.4 µM
# ATP-dependent 6-phosphofructokinase (Trypanosoma brucei brucei), sequence (O15648 whole entry, looked up): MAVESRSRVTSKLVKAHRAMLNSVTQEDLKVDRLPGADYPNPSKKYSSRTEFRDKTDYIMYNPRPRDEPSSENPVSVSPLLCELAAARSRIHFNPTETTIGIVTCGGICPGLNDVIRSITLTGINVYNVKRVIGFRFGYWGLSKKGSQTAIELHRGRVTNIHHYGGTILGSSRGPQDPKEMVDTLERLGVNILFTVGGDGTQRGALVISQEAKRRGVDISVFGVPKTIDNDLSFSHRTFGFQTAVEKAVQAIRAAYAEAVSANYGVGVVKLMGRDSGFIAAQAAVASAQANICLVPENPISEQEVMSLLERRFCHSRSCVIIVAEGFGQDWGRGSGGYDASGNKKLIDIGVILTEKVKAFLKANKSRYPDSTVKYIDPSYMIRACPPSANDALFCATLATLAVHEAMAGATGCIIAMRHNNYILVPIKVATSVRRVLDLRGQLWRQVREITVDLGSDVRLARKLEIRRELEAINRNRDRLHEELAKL
# In short: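 Luminescence from ADP-Glo reports ADP generated as T. brucei PFK (1.25 nM) phosphorylates 0.5 mM fructose-6-phosphate using 0.1 mM ATP. Reactions ran 45 min at room temperature, pH 8.0.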
# [2] = Validation screen for small molecules that induce genotoxicity in human embryonic kidney (HEK293T) cells expressing luciferase-tagged ELG1 (AID 493106); settings: luminescence; series mostly up to 46.1 µM
# In short: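 qHTS format; 2,000 HEK293T ELG1-luc cells/well; 23 nL compound via pin tool; 16 hr, 37 °C/5% CO2; ONE-Glo, 30 min RT; luminescence read.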
# [3] = biological target: ATPase family AAA domain-containing protein 5 (Homo sapiens) (UniProt Q96QE3); assay: Validation screen for small molecules that inhibit ELG1-dependent DNA repair in human embryonic kidney (HEK293T) cells expressing luciferase-tagged ELG1 (AID 493107); settings: HEK293T ELG1-luciferase level, luminescence, 5-fluorouridine co-treatment, 16 h; series mostly up to 46.1 µM;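 note: cells co-treated with the DNA-damaging agent 5-fluorouridine alongside compound; inhibitors lower the ELG1-luciferase luminescence signal; nearly all actives have a fitted effect of over 70% in size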
# ATPase family AAA domain-containing protein 5 (Homo sapiens), sequence (Q96QE3 whole entry, looked up, the tested form may be a part): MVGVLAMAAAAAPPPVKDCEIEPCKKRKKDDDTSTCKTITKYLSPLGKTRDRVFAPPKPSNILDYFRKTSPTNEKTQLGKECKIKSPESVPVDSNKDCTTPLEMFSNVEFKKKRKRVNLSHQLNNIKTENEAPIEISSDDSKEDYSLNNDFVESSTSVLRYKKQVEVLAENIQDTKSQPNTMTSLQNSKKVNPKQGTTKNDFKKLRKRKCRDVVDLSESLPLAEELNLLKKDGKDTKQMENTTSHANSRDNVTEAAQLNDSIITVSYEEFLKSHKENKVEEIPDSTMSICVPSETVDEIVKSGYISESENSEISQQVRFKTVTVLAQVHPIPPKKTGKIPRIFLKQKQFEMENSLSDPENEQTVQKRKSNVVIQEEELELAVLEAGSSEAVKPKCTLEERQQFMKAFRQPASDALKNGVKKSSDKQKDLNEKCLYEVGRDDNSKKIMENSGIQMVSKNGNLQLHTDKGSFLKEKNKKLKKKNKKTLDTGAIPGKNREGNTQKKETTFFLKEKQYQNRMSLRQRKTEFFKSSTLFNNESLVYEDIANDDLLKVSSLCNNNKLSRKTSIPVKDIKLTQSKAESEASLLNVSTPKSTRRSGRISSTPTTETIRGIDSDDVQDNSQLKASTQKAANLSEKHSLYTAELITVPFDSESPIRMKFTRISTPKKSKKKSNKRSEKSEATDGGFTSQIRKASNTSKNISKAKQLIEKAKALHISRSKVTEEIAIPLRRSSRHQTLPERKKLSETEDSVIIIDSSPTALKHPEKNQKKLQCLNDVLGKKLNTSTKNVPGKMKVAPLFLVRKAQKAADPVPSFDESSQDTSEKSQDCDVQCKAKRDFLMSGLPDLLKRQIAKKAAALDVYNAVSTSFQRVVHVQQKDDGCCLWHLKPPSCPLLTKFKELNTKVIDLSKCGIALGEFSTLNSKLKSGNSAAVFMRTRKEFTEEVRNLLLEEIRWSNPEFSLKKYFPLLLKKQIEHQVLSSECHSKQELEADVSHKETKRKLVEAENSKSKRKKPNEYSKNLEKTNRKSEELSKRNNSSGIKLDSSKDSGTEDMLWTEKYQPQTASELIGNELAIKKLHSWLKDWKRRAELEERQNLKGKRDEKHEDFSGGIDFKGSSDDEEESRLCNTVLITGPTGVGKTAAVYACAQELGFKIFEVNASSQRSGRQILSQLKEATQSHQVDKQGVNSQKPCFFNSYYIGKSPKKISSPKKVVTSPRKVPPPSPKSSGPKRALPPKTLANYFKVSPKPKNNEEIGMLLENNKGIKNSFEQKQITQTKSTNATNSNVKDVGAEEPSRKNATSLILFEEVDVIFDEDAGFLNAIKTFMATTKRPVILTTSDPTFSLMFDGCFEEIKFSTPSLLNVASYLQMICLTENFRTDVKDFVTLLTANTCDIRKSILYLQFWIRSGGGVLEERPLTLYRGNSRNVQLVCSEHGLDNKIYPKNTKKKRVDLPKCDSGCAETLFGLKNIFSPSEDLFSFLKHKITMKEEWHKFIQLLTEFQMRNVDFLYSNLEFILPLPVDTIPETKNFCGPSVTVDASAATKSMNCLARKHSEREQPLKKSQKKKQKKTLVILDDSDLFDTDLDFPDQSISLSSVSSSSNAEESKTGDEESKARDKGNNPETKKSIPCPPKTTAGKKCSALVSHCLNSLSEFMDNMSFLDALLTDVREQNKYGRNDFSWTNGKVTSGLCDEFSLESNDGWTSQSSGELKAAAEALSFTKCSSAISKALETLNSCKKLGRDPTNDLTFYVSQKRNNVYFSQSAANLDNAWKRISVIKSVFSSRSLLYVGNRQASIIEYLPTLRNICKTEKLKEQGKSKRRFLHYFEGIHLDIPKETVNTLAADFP
# In short: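 ELG1-luciferase HEK293T reporter; 5-fluorouridine + compound/DMSO, 16 hr, 37 °C, 5% CO2; ONE-Glo 30 min RT; luminescence read, qHTS format.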
# [4] = Nrf2 qHTS screen for inhibitors: Validation (AID 493153; active = well fitted inhibition curve with a large enough effect in the main read-out, with a control signal flat, not every such curve was filed as active; note: potency is the fitted concentration of half-maximal effect); settings: A549 ARE-Fluc reporter, 18-24 h; Potency: luciferase luminescence; viability change: measured here: cytotoxicity max response; luciferase luminescence, at 46.1 µM (top of the series)
# In short: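 Concentration-response test in A549 ARE_Fluc reporter cells (5% FBS OPTI-MEM), compound exposure 18-24 h at 37°C, 5% CO2. Cell viability measured first by CellTiter-Fluor fluorescence; ARE-driven luciferase luminescence then measured as Nrf2 activity.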
# [5] = qHTS for Inhibitors of Cell Surface uPA Generation: Validation Assay (AID 493164); settings: mouse cells, plasminogen activation; series mostly up to 38.3 µM;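 note: RAW 264.7 macrophage cells exposed to compound for 18 h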
# In short: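 Compounds are titrated over seven points (2.45 nM–38.3 uM final) onto pre-plated RAW 264.7 cells and incubated for 18 h. Retained intracellular ATP, measured with ATP-Lite, indicates blocked lethal factor entry.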
# [6] = biological target: Peptidyl-prolyl cis-trans isomerase NIMA-interacting 1 (Homo sapiens) (UniProt Q13526); assay: qHTS Validation Assay to Find Inhibitors of Pin1 (AID 504536; active = well fitted inhibition curve with a large enough effect in the polarisation, with a control signal flat, not every such curve was filed as active; the % refers to the polarisation); settings: Pin1 fluorescence polarization peptide binding assay; series mostly up to 57.5 µM
# Peptidyl-prolyl cis-trans isomerase NIMA-interacting 1 (Homo sapiens), sequence (Q13526 whole entry, looked up): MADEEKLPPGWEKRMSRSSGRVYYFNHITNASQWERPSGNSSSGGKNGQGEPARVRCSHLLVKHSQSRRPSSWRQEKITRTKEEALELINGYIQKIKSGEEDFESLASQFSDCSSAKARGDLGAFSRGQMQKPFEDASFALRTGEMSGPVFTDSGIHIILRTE
# In short: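 Fluorescence polarization competition: compounds (titration) displace HiFluor-488-labeled Pin1-1b peptide from Pin1 (0.3 uM final) in pH 7.5 HEPES buffer with DTT, 10 min at room temperature; %Activity normalized to no-enzyme wells, curves fitted.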
# [7] = biological target: Phosphoglycerate kinase, glycosomal (Trypanosoma brucei brucei) (UniProt P07378); assay: qHTS Validation Assay to Find Inhibitors of Phosphoglycerate Kinase (AID 504547); settings: enzymatic PGK inhibition, coupled luminescence read-out; series mostly up to 57.5 µM
# Phosphoglycerate kinase, glycosomal (Trypanosoma brucei brucei), sequence (P07378 whole entry, looked up): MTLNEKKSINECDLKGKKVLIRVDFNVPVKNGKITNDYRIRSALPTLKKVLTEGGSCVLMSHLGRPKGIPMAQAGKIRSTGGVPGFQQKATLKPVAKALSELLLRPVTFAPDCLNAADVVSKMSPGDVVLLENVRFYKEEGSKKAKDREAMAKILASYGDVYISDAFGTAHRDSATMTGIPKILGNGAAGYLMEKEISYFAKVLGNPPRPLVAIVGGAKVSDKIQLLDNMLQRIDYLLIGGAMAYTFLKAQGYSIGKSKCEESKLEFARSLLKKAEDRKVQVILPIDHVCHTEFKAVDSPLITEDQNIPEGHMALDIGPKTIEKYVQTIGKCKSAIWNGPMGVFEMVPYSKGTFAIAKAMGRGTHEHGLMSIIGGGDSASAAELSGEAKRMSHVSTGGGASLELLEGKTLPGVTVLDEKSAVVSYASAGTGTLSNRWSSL
# In short: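 Compounds are pinned into the substrate/PGK mixture, and GAPDH (100nM final) is added to start the reaction by producing 1,3-BPG. After 60 minutes at room temperature, Kinase-Glo Plus is added and luminescence is measured 10 minutes later.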
# [8] = biological target: Thyrotropin-releasing hormone receptor (Homo sapiens) (UniProt P34981); assay: qHTS for Small Molecule Agonists and Allosteric Enhancers of Human TRH Receptor: Validation Screen for Agonists (AID 493127;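 active = calcium activation more than 3 SD above the typical response in the agonist read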;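 note: intracellular calcium rise by fluo-8 fluorescence before TRH EC20 addition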); settings: TRH receptor agonist cell assay; at 2 µM; stronger effect = higher value
# Thyrotropin-releasing hormone receptor (Homo sapiens), sequence (P34981 whole entry, looked up): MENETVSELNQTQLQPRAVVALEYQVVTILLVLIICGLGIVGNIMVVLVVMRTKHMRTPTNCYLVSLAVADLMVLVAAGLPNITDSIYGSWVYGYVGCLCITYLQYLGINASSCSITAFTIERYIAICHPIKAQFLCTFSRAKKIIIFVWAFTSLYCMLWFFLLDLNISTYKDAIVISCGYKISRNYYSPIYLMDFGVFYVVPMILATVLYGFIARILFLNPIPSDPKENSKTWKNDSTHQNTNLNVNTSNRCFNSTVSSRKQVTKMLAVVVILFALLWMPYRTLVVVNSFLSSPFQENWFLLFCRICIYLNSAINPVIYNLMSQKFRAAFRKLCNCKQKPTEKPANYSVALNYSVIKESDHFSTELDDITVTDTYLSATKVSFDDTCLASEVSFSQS
# In short: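 Read-out: intracellular calcium release measured kinetically by FDSS (fluo-8, ex 480/em 530 nm), 1 reading/s after a 10-cycle baseline. TRHR cells, 2000/well, cultured 18 h at 33.5C, dye-loaded at room temp. Compound-evoked positive calcium signal flags agonists.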
# [9] = biological target: Galactokinase (Homo sapiens) (UniProt P51570); assay: qHTS Validation Assay for Inhibitors of Human Galactokinase (GALK) (AID 493189); settings: purified human GALK enzyme activity, qHTS 7-point titration; series mostly up to 57.5 µM
# Galactokinase (Homo sapiens), sequence (P51570 whole entry, looked up): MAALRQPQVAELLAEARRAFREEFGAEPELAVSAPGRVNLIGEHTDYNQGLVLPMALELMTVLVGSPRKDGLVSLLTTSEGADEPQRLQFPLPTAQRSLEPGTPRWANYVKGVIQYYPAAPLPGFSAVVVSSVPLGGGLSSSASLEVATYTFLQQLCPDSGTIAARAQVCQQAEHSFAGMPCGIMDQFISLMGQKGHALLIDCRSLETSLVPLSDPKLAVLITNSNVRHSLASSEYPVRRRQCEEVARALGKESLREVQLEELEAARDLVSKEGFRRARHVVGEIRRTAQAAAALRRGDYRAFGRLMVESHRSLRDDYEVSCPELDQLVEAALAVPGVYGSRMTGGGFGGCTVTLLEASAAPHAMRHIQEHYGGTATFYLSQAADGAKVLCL
# From the text: NIH Molecular Libraries Probe Production Centers Network [MLPCN]
# NIH Chemical Genomics Center [NCGC]
# Assay Submitter (PI): Kent Lai (University of Utah School of Medicine, 50 N Mario Capecchi Drive, Salt Lake City, UT 84132)
# Inherited deficiency of galactose-1-phosphate uridyltransferase (GALT) can result in a potentially lethal disorder called Classic Galactosemia (OMIM 230400). Several lines of evidence indicate that an elevated level of galactose-1-phosphate (gal-1-p), the product of galactokinase (GALK), is a major, if not sole, pathogenic mechanism in patients with classic galactosemia. Therefore, finding inhibitors of GALK is a potential novel therapy for this inherent metabolic disease and is the long term goal of this project.
# GALK (provided by the assay submitter) was assayed using ATP and D-(+)-Galactose (Sigma-Aldrich cat# G0750) as substrates. […]
# Three uL/well of ATP-buffer solution (35 uM ATP, 20mM HEPES pH8.0, 5 mM MgCl2, 60 mM NaCl, 1 mM DTT, 0.01% BSA final concentration) was dispensed into 1536-well, assay plates (Greiner, solid white medium-binding plates) with Aurora Discovery BioRAPTR Flying Reagent Dispenser (FRD; Beckton-Dickenson). […] Luminescence was detected with the ViewLux plate reader (Perkin Elmer, Waltham, MA) after 10 min incubation using a 1 sec exposure time and 2x binning.
# [10] = Validation screen for small molecules that induce DNA re-replication in SW480 colon adenocarcinoma cells (AID 504364); settings: DNA re-replication phenotype (high-content imaging); series mostly up to 46.1 µM
# In short: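 Read-out: total Hoechst intensity of nuclei by fluorescence scanning imager; hits raise the fraction of nuclei with elevated DNA content. Cells received compound for 48 hr at 37 C before a 40 min stain.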
compound,measurement,setting,value
O=C(O)P(=O)(O)O,Potency,[1],inactive
CCCCCCCCCCCCCC(=O)OC(C)C,Potency,[1],inactive
CC(C)(C)NC[C@H](O)COc1nsnc1N1CCOCC1,outcome,[2],inactive
same,outcome,[3],inactive
same,Potency,[4],inactive
same,viability change,[4],2.77%
same,outcome,[5],inactive
same,outcome,[6],inactive
same,outcome,[7],inactive
C[N+]1(C)CCC(=C(c2ccccc2)c2ccccc2)CC1,Potency,[1],inactive
CN=C(N)NCCC[C@H](N)C(=O)O,outcome,[2],inactive
same,outcome,[3],inactive
same,Potency,[4],inactive
same,viability change,[4],2.51%
same,outcome,[5],inactive
same,outcome,[6],inactive
same,outcome,[7],inactive
COC(=O)C(c1ccccc1Cl)N1CCc2sccc2C1 (stereo not drawn),Potency,[1],inactive
O=[N+]([O-])c1cccc(S(=O)(=O)NCCNS(=O)(=O)c2cccc([N+](=O)[O-])c2)c1,Potency,[1],inactive
NS(=O)(=O)Cc1noc2ccccc12,Potency,[1],inactive
NCc1ccccc1Sc1ccccc1CO,Potency,[1],inactive
Cc1cccc(C)c1NC(=O)c1ccccc1C(=O)O,Potency,[1],inactive
Oc1ccccc1C=NCc1ccccc1,Potency,[1],inactive
COc1ccc(/C=N/NC(=O)c2ccncc2)cc1OC,Potency,[1],inactive
COc1cc(C(=S)N2CCOCC2)ccc1O,Potency,[1],inactive
CCOc1ccccc1C(N)=O,Potency,[1],inactive
OC1C(O)C(O)C(O)C(O)C1O (stereo not drawn),Potency,[1],inactive
CC[C@H](c1ccc(O)cc1)[C@@H](CC)c1ccc(O)cc1,Potency,[1],inactive
CCc1ccc(C(=O)C(C)CN2CCCCC2)cc1 (stereo not drawn),Potency,[1],inactive
CCCCCCCC/C=C\CCCCCCCCN,Potency,[1],inactive
CC(C)(C)CC(C)(C)c1ccc(O)c(-n2nc3ccccc3n2)c1,Potency,[1],inactive
CC(=O)NC(=O)c1ccccc1O,Potency,[1],inactive
Cc1ccc(-c2ncc(Cl)cc2-c2ccc(S(C)(=O)=O)cc2)cn1,Potency,[1],inactive
CCOC(=O)[C@H](CCc1ccccc1)N[C@@H](C)C(=O)N1[C@H](C(=O)O)C[C@H]2CCCC[C@@H]21,Potency,[1],inactive
same,outcome,[2],inactive
same,outcome,[3],inactive
same,Potency,[4],inactive
same,viability change,[4],-5.88%
same,outcome,[5],inactive
same,outcome,[6],inactive
same,outcome,[7],inactive
CC(=O)OCC(=O)[C@H]1CC[C@H]2[C@@H]3CCC4=CC(=O)CC[C@]4(C)[C@H]3CC[C@]12C,Potency,[1],inactive
O=C(CCN1CCN2CCCC2C1)N1c2ccccc2Sc2ccc(Cl)cc21 (stereo not drawn),Potency,[1],inactive
COc1cc(O)c(C(=O)c2ccccc2)cc1S(=O)(=O)O,Potency,[1],inactive
CN1CCC(OC(c2ccccc2)c2ccccc2)CC1,Potency,[1],inactive
CCOC(=O)c1c(N)sc2c1CCN(Cc1ccccc1)C2,Potency,[1],inactive
CC(=O)OCC1=C(C(=O)O)N2C(=O)[C@@H](NC(=O)CSc3ccncc3)[C@H]2SC1,activation,[8],0.5% (inactive)
same,outcome,[9],inactive
same,outcome,[10],inactive
CC1(COc2ccc(CC3SC(=O)NC3=O)cc2)CCCCC1 (stereo not drawn),Potency,[1],inactive
O=c1[nH]c(=O)n([C@H]2C[C@H](O)[C@@H](CO)O2)cc1F,Potency,[1],inactive
CN(Cc1ccc(C(C)(C)C)cc1)Cc1cccc2ccccc12,Potency,[1],inactive
O=C1C(O)=C(O)C(=O)C(O)=C1O,Potency,[1],inactive
O=S(=O)(O)c1ccc(O)cc1,Potency,[1],inactive
NC(N)=NCc1cccc(I)c1,Potency,[1],inactive
same,outcome,[2],inactive
same,outcome,[3],inactive
same,activation,[8],-0.0625% (inactive)
same,Potency,[4],20.6 µM (active)
same,viability change,[4],2.28%
same,outcome,[5],inactive
same,outcome,[9],inactive
same,outcome,[10],inactive
same,outcome,[6],inactive
same,outcome,[7],inactive
CCCCCCCCOc1ccc(C(=O)c2ccccc2)c(O)c1,Potency,[1],inactive
Nc1nc(N)c(-c2ccccc2)s1,Potency,[1],inactive
CCCCCCCCCCCCCCCCO,Potency,[1],inactive
